Source: PubChem
Shown are actives, neighbours in structure and some others; about 9.3% of the full set was active somewhere.
HCMV inh: human cytomegalovirus inhibition | HFF cells, HCMV-luciferase reporter, 72 h; hits give low values | activity change, negative = inhibition, % at 57.5 µM | hit rate 4.5% among 410,000; in the data active means activity change below about -60%; inconclusive means no clear call, values can overlap the other calls; inactive means above about -39%
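Luciferase read-out from HCMV-luciferase-infected HFFs (MOI 1 PFU/cell) 72 h post infection at 37C; compounds added after 16 h cell attachment; activity normalized between buffer-only basal and Salinomycin (10uM) inhibitor controls.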
Sm TGR block: blocks Schistosoma mansoni thioredoxin glutathione reductase. Q962Y6. purified TGR, DTNB reduction, TNB absorbance 405 nm. Potency, µM (titrated, usually from 114 µM), for inactives: top-dose activity change, negative = inhibition, usual class: inhibitors. hit rate 3% among 360,000. AID 485364; further: potency means the concentration at half of the fitted maximal effect; nearly all actives have a fitted effect of over 60% in size
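Kinetic colorimetric format: TGR-catalysed, NADPH-driven DTNB reduction monitored via TNB absorbance. Enzyme dispensed at 20 nM; compound exposure 15 min at room temperature before reaction start.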
FMDV antiviral: foot and mouth disease virus antiviral activity; FMDV antiviral cell-based qHTS; Potency, µM (highest dose often 57.9 µM), inactives show top-dose activity change, negative = inhibition, usual class: inhibitors; hit rate 1.2% among 410,000; AID 1159524; calls by dose curve; tested in HEK293T cells; further: read-out not given here; potency means the concentration at half of the fitted maximal effect; nearly all actives have a fitted effect of over 45% in size
VACV Venus inh: inhibitors of vaccinia virus (Venus reporter); Vaccinia virus Venus reporter expression, fluorescence; hit rate 0.46% among 330,000; Potency, µM (top dose mostly 36.5 µM), without a hit: top-dose activity change, negative = inhibition, actives largely listed as inhibitors; AID 720580; calls by dose curve; tested in A549 cells; further: potency means the concentration at half of the fitted maximal effect; nearly all actives have a fitted effect of over 30% in size
HCV inh: blocks hepatitis C virus; Potency, µM (titrated, usually from 41.8 µM), for the others: top-dose activity change, negative = inhibition, actives largely listed as inhibitors; Huh7.5.1 HCVcc-Cre infection, luciferase reporter, 44 h; hit rate 3.4% among 340,000; further: potency means the concentration at half of the fitted maximal effect
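Compounds are dispensed onto cells plated 4 h earlier at 1,000 per well, with HCVcc-Cre virus (about 0.5 moi) added next. Following 44 h of culture, luminescent signal is measured for 15 sec after 15 min with substrate at room temperature.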
VACV mCherry inh: inhibitors of vaccinia virus infection (mCherry reporter signal); Vaccinia virus mCherry reporter infection, fluorescence; Potency, µM (highest dose often 36.5 µM), without a hit: at the highest dose activity change, negative = inhibition, usual class: inhibitors; hit rate 0.63% among 310,000; AID 720579; calls by dose curve; tested in A549 cells; further: potency means the concentration at half of the fitted maximal effect; nearly all actives have a fitted effect of over 35% in size
Active calls of the source: *; i = inactive; ? = inconclusive; nt = not tested or not shown; [ ] = another dose, or the depositor's remark. Unless noted, the call rests on the fitted dose curve; in most records, active means well fitted curve in the direction sought with a large enough effect; inconclusive means small, poorly fitted or top-dose-only effect, or another doubt; inactive means no such curve, though single readings can be large; an effect the other way counts as inactive or inconclusive. On the % scale 0 is the no-effect control and ±100 the full control effect.

SMILES	HCMV inh	Sm TGR block	FMDV antiviral	VACV Venus inh	HCV inh	VACV mCherry inh
O=S(=O)(NCCCCCCc1ccccc1)c1cccc2c(Cl)cccc12	nt	nt	49%	nt	nt	nt
Cn1cc(C=CC(=O)O)c2nccnc21	-62*	nt	-8%	-7%	nt	-9%
Cc1ccc(C(=O)NC(=S)NNC(=O)COc2ccccc2C)cc1	46	2%	-16%	-2%	-9%	0%
c1ccc(-c2nc(N3CCCCCC3)c3ccccc3n2)nc1	-99*	-8%	25µM*	5µM*	1.6µM*	nt
CC1(C(=O)NCc2cccnc2)CCC(=O)N1CCc1ccccc1 (stereo unspecified)	-97*	10%	-14%	-2%	6%	-8%
ClCc1nnc(-c2ccccc2)o1	-38	50µM*	?	nt	?	nt
O=C(Nc1ccc(C(=O)N2CCCCC2)cc1)C1CCCC1	-6	nt	8%	-7%	-1%[8.37 µM]	-12%
CCn1c(C)c(CS(=O)(=O)c2ccccc2)[nH]c1=O	-27	0.028µM*	-1%	-14%	0%	i
CC(C)c1ccc(/C=N/N2CCCCC2)cc1	-70*	5%	-11%	2%	8%	-5%
O=c1[nH][nH]c2cc(=O)n(-c3cccc(C(F)(F)F)c3)nc12	?	-12%	-7%	nt	-4%	nt
Clc1ccc(Nc2nc(-c3ccccc3)c3cc(Cl)ccc3n2)cc1	-61*	0%	-19%	-16%	nt	0%
Cc1ccc(NC(=O)C2CCCN(S(=O)(=O)c3c(C)noc3/C=C/N(C)C)C2)c(C)c1 (stereo unspecified)	14	-7%	-6%	nt	-11%	nt
COc1cc(C(=O)NCCOc2cc(C)ccc2C(C)C)cc(OC)c1OC	-67*	-12%	?	-29%	2.8µM*	-10%
Cc1nc(N=C(N)N)nc2ccccc12	-81*	-3%	?	-17%	14µM*	-17%
CCOC(=O)Nc1ccc(NS(=O)(=O)c2ccc(C)cc2)cc1	56	-22%	42%	-23%	?	-7%
CCOc1ccc(N2CC(NC(=O)c3ccc4c(c3)OCO4)CC2=O)cc1 (stereo unspecified)	22	1%	1%	-6%	nt	3%
COc1ccc2c(c1)C(=O)[C@@H](O)[C@H](c1ccc(OC)c(Br)c1)O2	nt	?	21%	?	-27%[8.37 µM]	4µM*
O=C1C2C(c3cccc(/C=C/c4ccccc4)c3)CC=CC2C(c2ccc(C(F)(F)F)cc2)N1Cc1ccccc1 (stereo unspecified)	?	-25%	-12%	?	-1%	-11%
O=C(NC1CC1)C1CCCN(C(=O)Nc2ccc(F)cc2)C1 (stereo unspecified)	?	15%	-1%	0%	5%	-14%
CCn1nc(C)c(NC(=O)/C=C/c2cnn(C)c2C)c1C	17	10%	24%	nt	-3%	nt
CN(C(=O)COc1cc(=O)n(C)c2ccccc12)c1cccc(Cl)c1	-32	-15%	-24%	0%	-13%	-11%
CSC(=NC#N)N1CCN(C(=NC#N)SC)CC1	-9	nt	-14%	-15%	-7%	i
COc1ccc(Cl)cc1NC(=O)CCn1cnc2ccccc2c1=O	?	6%	?	-25%	11µM*	nt
Cc1nc(SCC(=O)Nc2nc3ccccc3s2)n[nH]1	25	7%	5%	-14%	?	-26%
CCC(=O)N1CCc2cc(S(=O)(=O)N3CCc4ccccc4C3)ccc21	?	5%	-16%	-5%	20%	-16%
SMILES	HCMV inh	Sm TGR block	FMDV antiviral	VACV Venus inh	HCV inh	VACV mCherry inh
Cc1ccc(N=Nc2c(C)[nH]n(C(N)=S)c2=O)cc1	22	-2%	28%	-19%	2.8µM*	?
COc1ccccc1CNC(=O)c1cc2c(C)nn(Cc3ccc(F)cc3)c2s1	-33	-21%	-20%	-28%	7.1µM*	nt
CC(C)c1ccc(-c2nnc3n(CCc4ccccc4)c(=O)c4ccccc4n23)cc1	16	44%	28µM*	-9%	nt	-26%
Cc1cc(C(=O)CSc2nnc(Nc3ccccc3F)s2)c(C)n1CC1CCCO1 (stereo unspecified)	-11	0%[11.4 µM]	?	-15%	6.3µM*	i
CCOc1ccc2c(c1)[C@@H]1C=CC[C@@H]1[C@H](c1ccccc1Cl)N2	-7	-7%	1%	-2%	nt	-8%
Cc1ccccc1-c1nc(CS(=O)(=O)CC(=O)N2CCN(c3ccccc3)CC2)c(C)o1	-29	6%	?	-18%	nt	-21%
Cc1ccc(S(=O)(=O)n2nc(OC(=O)c3c(-c4ccccc4Cl)noc3C)cc2N)cc1	21	4%	?	-19%	9%	i
Cc1nc([N+](=O)[O-])c(Br)n1Cc1ccc(Cl)c(Cl)c1	52	9%	18µM*	nt	?	nt
COc1cc(NC(=O)COc2ccc(Br)cc2)ccc1NC(=O)C(C)C	-5	nt	-11%	-14%	?	-23%
Cc1ccc(NC(=O)C(=O)NCC2CCCN2S(=O)(=O)c2cccs2)cc1 (stereo unspecified)	-10	-14%	-14%	-23%	7%	-8%
Cc1cc(C)c(S(=O)(=O)NCC2CCC(C(=O)NCCc3ccccc3)CC2)c(C)c1 (stereo unspecified)	0	1%	-10%	-23%	nt	-27%
CCOC(=O)c1c(NC(=O)COC(=O)CNC(=O)c2ccco2)sc(C(C)=O)c1C	0	-7%	-26%	-16%	?	i
CSc1nc2ccccc2nc1N(C)S(=O)(=O)c1ccc(C)cc1	-66*	1%	-18%	-7%	-27%	i
COc1cccc(CNc2nc3cc(-c4ccc(OC)c(OC)c4)sc3c(=O)n2C)c1	21	nt	?	-30%	nt	-8%
Cc1nnnn1-c1ccc(CC(=O)O)cc1	-33	nt	-6%	-3%	3%	i
COc1ccc(C(=O)Nc2ccccn2)cc1	34	-1%	5%	16%	4%	10%
CCN1CCCC(OC(=O)C(c2ccccc2)c2ccccc2)C1 (stereo unspecified)	0	-5%	-12%	-15%	-19%	-1%
Cc1cc(NS(=O)(=O)c2ccc(NS(=O)(=O)c3ccc(CC(C)C)cc3)cc2)nc(C)n1	?	-11%	69%	-15%	4µM*	i
N#Cc1ccc(OC(=O)Cc2ccsc2)cc1	-10	62%	-2%	-12%	8%	-9%
CC(=O)Nc1ccc(NC(=O)CSc2ccc(-c3cccnc3)nn2)cc1	13	0%	-8%	-11%	-2%	-14%
COC(=O)c1ccc2nc(-c3cccc(Cl)c3)c(CC3CCCCC3)n2c1	42	nt	-10%	-1%	nt	-3%
CCN(c1ccccc1)S(=O)(=O)c1ccc(Cl)c(NC(=O)CSc2n[nH]c(N)n2)c1	-67*	-2%	-29%	-22%	?	-8%
CCOCc1cc(CN2CCN(c3cccc(C(F)(F)F)c3)CC2)c(O)c2ncccc12	-100*	-17%	?	-19%[7.34 µM]	nt	?
CN(Cc1ccc(Cl)cc1Cl)C(=O)c1cccc(S(=O)(=O)N2CCN(c3ccccc3)CC2)c1	?	-14%	?	-26%	13µM*	-10%
